Where “and” joins values, the source holds several entries; their conditions need not be identical. Equal entries are not always repeated. Records with an inconclusive call do not appear. Where a call stands in place of a potency, no number is given. The source holds several records for some structures; these can differ, active in one and inactive in another. Calls of active or inactive are those of the source. Unless noted, calls follow the shape of the full dose curve.
Legend:
[1] = Nuclear factor erythroid 2-related factor 2/antioxidant responsive element (Nrf2/ARE) small molecule agonists: qHTS cell viability counter screen in human keratinocytes (AID 1919968; active = well fitted curve in the direction sought with a large enough effect in the repeat runs; an effect the other way counts as inactive or inconclusive; also: nearly all actives have a fitted effect of over 55% in size; also: potency is read from the fitted curve at half-maximal effect)
In short: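 KeratinoSens HaCaT cells, 1,500/well, preincubated 5 h, then exposed to compounds in DMSO for 23 h at 37 C/5% CO2. Viability read as CellTiter-Fluor fluorescence after 1 h, in the same wells as the ARE-luciferase read.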

[2] = Nuclear factor erythroid 2-related factor 2/antioxidant responsive element (Nrf2/ARE) small molecule agonists: luciferase reporter gene qHTS assay in human keratinocytes (AID 1919969); also: nearly all actives have a fitted effect of over 35% in size; also: potency is read from the fitted curve at half-maximal effect
[3] = target: Gonadotropin-releasing hormone receptor (Homo sapiens) (UniProt P30968); experiment: Human gonadotropin-releasing hormone receptor (GnRHR) small molecule agonists, calcium flux assay in GnRHR-HEK293 cells (AID 1920063); also: nearly all actives have a fitted effect of over 35% in size; also: potency is read from the fitted curve at half-maximal effect
In short: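 HEK293 cells stably expressing human GnRHR were dye-loaded for 1 h at 37 C. Compound was added in agonist mode and fluorescence (Ex/Em 480/540) recorded kinetically for 3 min. Fifteen concentrations, triplicates.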

[4] = target: KiSS-1 receptor (Homo sapiens) (UniProt Q969F8); experiment: Human kisspeptin (KISS1R) small molecule agonists, calcium flux assay in KISS1R-HEK293 cells (AID 1920064; active = well fitted curve in the direction sought with a large enough effect in the repeat runs; an effect the other way counts as inactive or inconclusive)
In short: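 HEK293 cells stably expressing human KISS1R were loaded with calcium dye for 1 h at 37 C, then given compound; fluorescence (Ex/Em 480/540) was read kinetically for 3 min. Fifteen concentrations, triplicate.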

[5] = G protein-coupled receptor (GPCR) small molecule agonists, calcium flux assay: HEK293 wild type cell line counter screen (AID 1920065)
In short: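 Wild-type HEK293 cells plated 18 h, loaded with calcium dye 1 h at 37 C, then compounds added in agonist mode (ATP as positive control). Kinetic fluorescence Ex/Em 480/540 recorded 3 min at 1 sec intervals; 15 concentrations, triplicate.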

[6] = p53 small molecule agonists, cell-based qHTS assay with human liver microsomes (AID 1963577)
In short: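 Fluorescence of the beta-lactamase reporter in p53RE-bla cells, detected with LiveBLAzer substrate (2 h, room temperature, dark), served as the read-out after 16 h compound exposure at 37 C with human liver microsomes and NADPH, each 0.5 mg/mL final.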

[7] = p53 small molecule agonists, cell-based qHTS assay with rat liver microsomes (AID 1963578)
In short: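 Cells carrying a p53 response element–beta-lactamase reporter were plated and rested 5 h, then dosed with compound in DMSO plus rat liver microsomes and NADPH, each at 0.5 mg/mL final. After 16 h at 37 C, LiveBLAzer substrate was added for 2 h.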

[8] = p53 small molecule agonists, cell-based qHTS assay with human liver microsomes: qHTS cell viability counter screen (AID 1963579); also: nearly all actives have a fitted effect of over 45% in size; also: potency is read from the fitted curve at half-maximal effect
In short: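 Cytotoxicity counter screen: p53RE-bla, 4,000 cells/well; 5 h settle, 37 C/5% CO2; cpd + HLM 0.5 mg/mL + NADPH 0.5 mg/mL (final); 16 h, 37 C; CellTiter-Glo, 30 min RT, luminescence.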

[9] = p53 small molecule agonists, cell-based qHTS assay with rat liver microsomes: qHTS cell viability counter screen (AID 1963580); also: nearly all actives have a fitted effect of over 45% in size; also: potency is read from the fitted curve at half-maximal effect
In short: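 Viability is assessed in parallel with the p53 reporter read: HCT-116 p53RE-bla cells receive compounds plus rat microsomes and NADPH (0.5 mg/mL final apiece), incubate 16 h at 37 C, and then CellTiter-Glo luminescence is recorded.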

[10] = p53 small molecule agonists, cell-based qHTS assay: qHTS cell viability counter screen (AID 1963581); also: nearly all actives have a fitted effect of over 45% in size; also: potency is read from the fitted curve at half-maximal effect
In short: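 p53RE-bla HCT-116 cells, compounds added 5 h after plating and incubated 16 h at 37 C. Cytotoxicity measured in the same wells as intracellular ATP by CellTiter-Glo luminescence after 30 min at room temperature.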

[11] = target: 5-hydroxytryptamine receptor 2A (Homo sapiens) (UniProt P28223); experiment: 5-hydroxytryptamine receptor 2A (HTR2A) small molecule antagonists, cell-based qHTS assay (AID 1963586); also: nearly all actives have a fitted effect of over 45% in size
In short: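 Antagonist-mode intracellular calcium assay: DOI (4 nM) added after 5 min compound pre-incubation at room temperature to dye-loaded HTR2A-CHO cells. Fluorescence followed for 3 min, sampled every second.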

[12] = target: 5-hydroxytryptamine receptor 2A (Homo sapiens) (UniProt P28223); experiment: 5-hydroxytryptamine receptor 2A (HTR2A) small molecule agonists, cell-based qHTS assay (AID 1963587); also: nearly all actives have a fitted effect of over 30% in size; also: potency is read from the fitted curve at half-maximal effect
In short: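 CHO cells stably expressing human HTR2A, plated 18 h, loaded with calcium dye 1 h at 37 C. Agonist mode: compounds added and intracellular calcium fluorescence recorded kinetically for 2 min at 1 sec intervals.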

[13] = target: Muscarinic acetylcholine receptor M1 (Homo sapiens) (UniProt P11229); experiment: Cholinergic receptor muscarinic 1 (CHRM1) small molecule antagonists, cell-based qHTS assay (AID 1963588); also: nearly all actives have a fitted effect of over 40% in size; also: potency is read from the fitted curve at half-maximal effect
In short: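 CHRM1-CHO calcium-flux assay, antagonist mode. Cells were seeded 18 h, dye-loaded 1 h at 37 C and given compound for 5 min at RT, then acetylcholine was added at 50nM. FDSS fluorescence was read 3 min; 15 concentrations, three runs.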

[14] = target: Muscarinic acetylcholine receptor M1 (Homo sapiens) (UniProt P11229); experiment: Cholinergic receptor muscarinic 1 (CHRM1) small molecule agonists, cell-based qHTS assay (AID 1963589); also: nearly all actives have a fitted effect of over 35% in size; also: potency is read from the fitted curve at half-maximal effect
In short: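 CHO cells stably expressing human CHRM1 were loaded with calcium dye for 1 h at 37 C, then compound was added in agonist mode. Intracellular calcium fluorescence was followed kinetically at 1 s intervals. Fifteen concentrations were tested in three independent runs.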

[15] = target: D(2) dopamine receptor (Homo sapiens) (UniProt P14416); experiment: Dopamine D2 receptor (DRD2) small molecule antagonists, cell-based qHTS assay (AID 1963595; active = well fitted inhibition curve with a large enough effect in the signal ratio in the repeat runs, with a control signal flat; the % refers to the signal ratio; also: potency is read from the fitted curve at half-maximal effect)
In short: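 HTRF cAMP read-out at 665 and 620 nm emission (340 nm excitation). Antagonist mode: compounds were tested against 12 nM quinpirole in DRD2-HEK293 cells, with 200 nM NKH477 raising cAMP and 0.1 mM Ro20-1724 blocking its breakdown.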

[16] = target: D(2) dopamine receptor (Homo sapiens) (UniProt P14416); experiment: Dopamine D2 receptor (DRD2) small molecule agonists, cell-based qHTS assay (AID 1963594); also: nearly all actives have a fitted effect of over 35% in size
In short: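 HEK293 cells stably expressing human DRD2, pre-treated with PDE inhibitor Ro20-1724 (0.1 mM final) and compound 10 min at room temperature, then stimulated with NKH477 (200nM […]) for 30 min. cAMP read by HTRF (665/620 nm).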

[17] = cAMP Responsive Elements (CRE) small molecule antagonists, cell-based qHTS assay (AID 1963591; active = well fitted inhibition curve with a large enough effect in the signal ratio in the repeat runs, not every such curve was filed as active; the % refers to the signal ratio)
In short: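 CRE-bla HEK293T cells plated 18 h, then given compound plus NKH477 at 0.25 uM final for 3 h at 37C. Beta-lactamase reporter read with LiveBLAzer B/G FRET substrate after 2 h at room temperature.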

[18] = target: Beta-2 adrenergic receptor (Homo sapiens) (UniProt P07550); experiment: Adrenergic beta2 receptor (ADRB2) small molecule antagonists, cell-based qHTS assay (AID 1963592); also: series mostly up to about 92 µM; nearly all actives have a fitted effect of over 50% in size
In short: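 Cells (CHO, stable ADRB2 overexpression) incubated 18-20hr at 37C; compounds added from DMSO; agonist mix (1nM isoproterenol, 100uM IBMX, 25uM Ro-20-1724) added; 0.5hr RT; d2-cAMP and anti-cAMP-cryptate added; 1hr RT; 665/615 nm read.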

[19] = cAMP Responsive Elements (CRE) small molecule agonists, cell-based qHTS assay (AID 1963590)
In short: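 CRE-bla HEK 293T cells, 2,000/well in DMEM with 10% dialyzed FBS and 25 mM HEPES, pre-incubated 18 h at 37 C, then exposed to compound 3 h at 37 C. Beta-lactamase reporter read with LiveBLAzer B/G FRET substrate after 2 h at room temperature.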

[20] = p53 small molecule agonists, cell-based qHTS assay (AID 1963582; active = well fitted activation curve with a large enough effect in the signal ratio in the repeat runs, not every such curve was filed as active; the % refers to the signal ratio)
In short: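 p53RE-bla reporter cells, compounds added in DMSO after 5 h plating, incubated 16 h at 37 C. Beta-lactamase read via 2 h room-temperature LiveBLAzer B/G FRET substrate, fluorescence intensity.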

Sequence of Beta-2 adrenergic receptor (Homo sapiens) (P07550 whole entry, looked up): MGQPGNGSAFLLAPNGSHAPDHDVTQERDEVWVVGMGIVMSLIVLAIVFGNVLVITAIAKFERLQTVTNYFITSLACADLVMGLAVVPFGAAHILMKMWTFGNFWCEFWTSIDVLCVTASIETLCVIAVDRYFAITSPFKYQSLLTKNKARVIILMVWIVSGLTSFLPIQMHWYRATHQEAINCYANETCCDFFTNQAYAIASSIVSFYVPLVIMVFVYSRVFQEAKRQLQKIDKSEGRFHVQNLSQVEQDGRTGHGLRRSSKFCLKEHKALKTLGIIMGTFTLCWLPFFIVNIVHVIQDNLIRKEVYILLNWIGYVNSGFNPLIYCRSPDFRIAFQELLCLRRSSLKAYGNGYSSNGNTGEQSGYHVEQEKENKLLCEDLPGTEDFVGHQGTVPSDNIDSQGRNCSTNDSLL
Sequence of Muscarinic acetylcholine receptor M1 (Homo sapiens) (P11229 whole entry, looked up): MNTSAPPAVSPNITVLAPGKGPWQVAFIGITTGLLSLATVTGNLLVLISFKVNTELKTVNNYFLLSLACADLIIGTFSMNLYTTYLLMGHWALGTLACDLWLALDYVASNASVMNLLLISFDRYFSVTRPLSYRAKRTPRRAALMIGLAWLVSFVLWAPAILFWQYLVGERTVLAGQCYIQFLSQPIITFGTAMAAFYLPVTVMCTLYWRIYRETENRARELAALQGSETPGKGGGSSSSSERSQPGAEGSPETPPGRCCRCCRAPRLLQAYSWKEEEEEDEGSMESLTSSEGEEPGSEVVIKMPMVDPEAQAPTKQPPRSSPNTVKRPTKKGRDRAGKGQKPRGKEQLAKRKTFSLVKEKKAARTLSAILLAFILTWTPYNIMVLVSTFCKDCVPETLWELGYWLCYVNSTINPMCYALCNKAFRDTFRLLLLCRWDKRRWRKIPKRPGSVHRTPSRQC
Sequence of Gonadotropin-releasing hormone receptor (Homo sapiens) (P30968 whole entry, looked up): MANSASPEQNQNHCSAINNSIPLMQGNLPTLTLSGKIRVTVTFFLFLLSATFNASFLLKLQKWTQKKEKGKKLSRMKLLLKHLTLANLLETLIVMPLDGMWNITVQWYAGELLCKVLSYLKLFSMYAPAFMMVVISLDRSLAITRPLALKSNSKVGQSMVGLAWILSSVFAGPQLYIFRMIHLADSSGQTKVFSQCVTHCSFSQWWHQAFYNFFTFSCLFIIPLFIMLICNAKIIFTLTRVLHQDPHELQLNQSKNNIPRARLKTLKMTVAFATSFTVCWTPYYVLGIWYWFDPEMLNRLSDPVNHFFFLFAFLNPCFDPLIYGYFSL
Sequence of KiSS-1 receptor (Homo sapiens) (Q969F8 whole entry, looked up): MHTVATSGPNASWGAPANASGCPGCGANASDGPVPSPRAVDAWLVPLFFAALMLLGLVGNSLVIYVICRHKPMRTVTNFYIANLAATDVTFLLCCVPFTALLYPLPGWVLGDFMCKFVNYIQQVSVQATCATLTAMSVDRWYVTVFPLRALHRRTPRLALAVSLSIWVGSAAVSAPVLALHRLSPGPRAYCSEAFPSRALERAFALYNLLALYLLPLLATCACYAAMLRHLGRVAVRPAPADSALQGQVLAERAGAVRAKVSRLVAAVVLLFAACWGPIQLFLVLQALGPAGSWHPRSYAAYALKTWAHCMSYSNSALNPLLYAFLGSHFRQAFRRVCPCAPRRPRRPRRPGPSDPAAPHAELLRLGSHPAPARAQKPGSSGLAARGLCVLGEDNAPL
Sequence of D(2) dopamine receptor (Homo sapiens) (P14416 whole entry, looked up): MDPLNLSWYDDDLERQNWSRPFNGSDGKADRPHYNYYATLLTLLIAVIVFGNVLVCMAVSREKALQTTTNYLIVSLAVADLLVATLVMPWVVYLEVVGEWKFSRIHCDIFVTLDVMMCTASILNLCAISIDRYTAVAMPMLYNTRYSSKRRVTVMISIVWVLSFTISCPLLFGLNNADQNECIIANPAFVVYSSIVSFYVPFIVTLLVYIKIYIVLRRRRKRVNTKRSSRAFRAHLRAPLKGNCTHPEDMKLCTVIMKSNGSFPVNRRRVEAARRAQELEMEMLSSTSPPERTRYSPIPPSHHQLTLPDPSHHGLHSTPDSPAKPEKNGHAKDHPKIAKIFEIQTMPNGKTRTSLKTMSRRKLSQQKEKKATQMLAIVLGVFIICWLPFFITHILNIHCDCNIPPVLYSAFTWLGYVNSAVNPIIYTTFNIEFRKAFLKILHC
Sequence of 5-hydroxytryptamine receptor 2A (Homo sapiens) (P28223 whole entry, looked up): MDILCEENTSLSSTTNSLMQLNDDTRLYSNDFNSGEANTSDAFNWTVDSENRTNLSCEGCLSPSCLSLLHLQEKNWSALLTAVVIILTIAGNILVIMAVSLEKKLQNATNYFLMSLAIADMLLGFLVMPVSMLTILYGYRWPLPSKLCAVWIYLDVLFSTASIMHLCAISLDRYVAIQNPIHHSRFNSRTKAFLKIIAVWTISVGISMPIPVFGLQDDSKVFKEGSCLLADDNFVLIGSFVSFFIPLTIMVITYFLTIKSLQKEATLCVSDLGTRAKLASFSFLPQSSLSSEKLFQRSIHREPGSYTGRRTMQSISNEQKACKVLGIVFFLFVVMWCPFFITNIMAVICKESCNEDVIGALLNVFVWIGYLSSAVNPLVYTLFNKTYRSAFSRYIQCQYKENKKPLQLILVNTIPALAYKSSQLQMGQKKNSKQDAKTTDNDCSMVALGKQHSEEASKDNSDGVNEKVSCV

SMILES | Potency [1] | Potency [2] | Potency [3] | Potency [4] | Potency [5] | Potency [6] | Potency [7] | Potency [8] | Potency [9] | Potency [10] | Potency [11] | Potency [12] | Potency [13] | Potency [14] | Potency [15] | Potency [16] | Potency [17] | Potency [18] | Potency [19] | Potency [20]
CCC(=O)C(CC(C)N(C)C)(c1ccccc1)c1ccccc1 (stereo unspecified) | inactive | inactive | inactive | inactive | inactive | inactive | inactive | inactive | inactive | inactive | inactive | inactive | inactive and 10.1 µM (active) | inactive | inactive | – | – | – | – | –
ClC1=C(Cl)C2(Cl)C3C(Cl)C(Cl)CC3C1(Cl)C2(Cl)Cl (stereo unspecified) | 30.5 µM (active) and 43.3 µM (active) | 4.84 µM (active) and 12.2 µM (active) | inactive | inactive | inactive | inactive | inactive | inactive | inactive | inactive | inactive | inactive | inactive | inactive | – | inactive | – | – | – | –
C=CCc1cc(OC)c2c(c1)OCO2 | inactive | inactive | inactive | inactive | inactive | inactive | inactive | inactive | inactive | inactive | inactive | inactive | inactive | inactive | – | inactive | inactive | inactive | – | –
O=[N+]([O-])c1ccc(Oc2ccc(Cl)cc2Cl)cc1 | inactive | inactive | inactive | inactive | inactive | inactive | inactive | inactive | inactive | inactive | inactive | inactive | inactive | inactive | – | inactive | – | inactive | inactive | –
CC(=O)[O][Hg][c]1ccccc1 | 1.08 µM (active) and 2.17 µM (active) and 3.35 µM (active) | 864 nM (active) and 2.66 µM (active) | 34.4 µM (active) and 24.5 µM (active) | inactive | inactive | inactive | inactive | 4.04 µM (active) and 5.13 µM (active) | 3.6 µM (active) and 5.76 µM (active) and 11.2 µM (active) | 1.61 µM (active) and 4.08 µM (active) and 5 µM (active) | inactive | 21.7 µM (active) and 54.9 µM (active) and inactive | inactive | 43.6 µM (active) | 6.06 µM (active) and 2.73 µM (active) and 5.96 µM (active) | – | – | – | – | –
ClC1C(Cl)C(Cl)C(Cl)C(Cl)C1Cl (stereo unspecified) | inactive | 62.4 µM (active) and inactive | inactive | inactive | inactive | inactive | inactive | inactive | inactive | inactive | inactive | inactive and 54.9 µM (active) | inactive | inactive | inactive | inactive | inactive | inactive | inactive | –
C=CC(C)=O | inactive | 5.97 µM (active) | inactive | inactive | inactive | inactive | inactive | inactive | inactive | inactive | inactive | inactive | inactive | inactive | inactive | inactive | inactive | inactive | inactive | –
CCCCCCCCCc1ccc(O)cc1 | 27.6 µM (active) | inactive | inactive | inactive | inactive | inactive | inactive | inactive | inactive and 40.8 µM (active) | inactive | – | – | – | – | inactive | inactive | inactive | inactive | inactive | inactive
CC(=O)C1CCOC1=O (stereo unspecified) | inactive | inactive | inactive | inactive | inactive | inactive | inactive | inactive | inactive | – | inactive | inactive | inactive | inactive | inactive | inactive | inactive | inactive | inactive | inactive
C=CC(N)=O | inactive | inactive | inactive | inactive | inactive | inactive | inactive | inactive | inactive | – | – | – | – | – | inactive | inactive | inactive | inactive | inactive | inactive
Clc1ccc(C(Cl)(Cl)Cl)cc1 | inactive | inactive | inactive | inactive | inactive | inactive | inactive | inactive | – | inactive | inactive | inactive | inactive | inactive | – | inactive | inactive | inactive | inactive | inactive
COC(C)(C)C | inactive | inactive | inactive | inactive | inactive | inactive | inactive | inactive | inactive | – | inactive | inactive | inactive | inactive | inactive | inactive | inactive | inactive | inactive | –
O=[N+]([O-])c1ccc(Cl)c([N+](=O)[O-])c1 | 24.7 µM (active) and 43.3 µM (active) | 15.6 µM (active) | inactive | inactive | inactive | inactive | inactive | 36.9 µM (active) and 40.8 µM (active) | 40.8 µM (active) | – | inactive | inactive | inactive | inactive | inactive | inactive | – | – | – | –
CC1(C)C(=O)NC(=O)NC1=O | inactive | inactive | inactive | inactive | inactive | inactive | inactive | inactive | inactive | – | inactive | inactive | inactive | inactive | inactive | inactive | inactive | inactive | inactive | inactive
Oc1cc(Cl)ccc1Cl | inactive | inactive | inactive | inactive | inactive | inactive | inactive | inactive | inactive | – | inactive | inactive | inactive | inactive | inactive | inactive | inactive | inactive | inactive | inactive
CCC(C)(C)c1ccc(O)c(C(C)(C)CC)c1 | 13.5 µM (active) and 24.3 µM (active) | 7.7 µM (active) | inactive | inactive | inactive | inactive | inactive | 45.3 µM (active) and 25.7 µM (active) | inactive and 25.7 µM (active) | 18 µM (active) and 22.9 µM (active) | – | – | 20.9 µM (active) | inactive | inactive and 43.3 µM (active) | inactive | – | inactive | – | –

— PubChem BioAssay (Tox21)
